Bioassay records as filed in PubChem.
TDP1 cell noCPT – qHTS for Inhibitors of human tyrosyl-DNA phosphodiesterase 1 (TDP1): qHTS in cells in absence of CPT; Potency, µM (highest dose often 46.2 µM), for the others: at the highest dose activity change, negative = growth inhibition, most hits filed as inhibitors; DT40 Tdp1-/- hTDP1 cells, no CPT, ATP luminescence, 48 h; 420,000 tested, 15% active; also: potency is read from the fitted curve at half-maximal effect; nearly all actives have a fitted effect of over 55% in size
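Growth kinetics read by CellTiter-Glo luminescence after ≥48 hr at 37 °C. Cells: DT40 Tdp1-/- stably carrying human TDP1, 400 per well, compound exposure in the absence of CPT (DMSO vehicle).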
TDP1 block – TDP1 (human) enzyme inhibition; Q9NUW8; recombinant TDP1, AlphaScreen DNA substrate cleavage; Potency, µM (titrated, usually from 130 µM), without a hit: top-dose activity change, negative = inhibition, actives largely listed as inhibitors; AID 485290; 350,000 tested, 0.28% active; also: potency is read from the fitted curve at half-maximal effect; nearly all actives have a fitted effect of over 40% in size
Target sequence (Q9NUW8 whole entry, looked up): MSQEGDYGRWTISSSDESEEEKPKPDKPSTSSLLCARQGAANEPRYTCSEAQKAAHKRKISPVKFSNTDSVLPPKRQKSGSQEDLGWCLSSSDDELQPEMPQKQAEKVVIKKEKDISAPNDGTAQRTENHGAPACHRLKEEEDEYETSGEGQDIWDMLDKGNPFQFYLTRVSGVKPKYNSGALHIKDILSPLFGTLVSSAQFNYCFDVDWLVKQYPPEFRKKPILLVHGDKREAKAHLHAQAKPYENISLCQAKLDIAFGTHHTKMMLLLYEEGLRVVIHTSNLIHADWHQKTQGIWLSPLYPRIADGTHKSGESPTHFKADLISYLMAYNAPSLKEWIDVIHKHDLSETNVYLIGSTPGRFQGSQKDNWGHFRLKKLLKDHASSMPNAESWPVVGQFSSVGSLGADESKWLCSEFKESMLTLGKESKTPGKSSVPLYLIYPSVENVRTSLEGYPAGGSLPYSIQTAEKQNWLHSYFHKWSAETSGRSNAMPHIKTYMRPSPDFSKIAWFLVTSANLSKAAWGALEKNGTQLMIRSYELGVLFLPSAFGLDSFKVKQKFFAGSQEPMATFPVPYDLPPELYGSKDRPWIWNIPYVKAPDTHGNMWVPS
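AlphaScreen read-out: signal falls as enzyme removes the 3' tyrosine-FITC from a 5'-biotinylated DNA oligo (15 nM, 5 min, RT). Enzyme was E. coli-made recombinant Tdp1 at 1 nM, exposed to compound for 15 min beforehand; beads 10 ug/ml, 10 min.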
Six1-Eya2 inh – inhibitors of human Six1/Eya2 interaction. 360,000 tested, 0.56% active. activity change, % (test concentration not listed). Q15475+O00167. AlphaScreen GST-Six1/His-Eya2 binding, biochemical; stronger effect = lower value; in the data active = activity change below about -65%; inconclusive = mostly about -30% to -63%
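AlphaScreen luminescence read after one hour at 37 °C in darkness. Pin-transferred compounds met GST-Six1 and His-Eya2 protein (5X stock 250 nM/500 nM) plus glutathione donor and Ni-chelate acceptor beads (5X, 50 ug/mL).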
DT40 TDP1 CPT – DT40-hTDP1 cell growth loss with CPT; 420,000 tested, 12% active; Potency, µM (top dose mostly 46.2 µM), inactives show at the highest dose activity change, negative = growth inhibition, hits mostly inhibitors; chicken DT40 Tdp1-/-;hTDP1 cells + 20 nM CPT, ATP luminescence, 48 h; AID 686979; also: potency is read from the fitted curve at half-maximal effect; nearly all actives have a fitted effect of over 55% in size
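Chicken DT40 Tdp1-/- cells complemented with human TDP1, 400 cells/well, exposed to compounds plus 20 nM camptothecin for at least 48 h at 37 C; viability read as ATP content by CellTiter-Glo luminescence.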
CtBP-E1A inh – blocks the CtBP interaction with E1A; AlphaScreen GST-E1A/His-CtBP binding, 1536-well; stronger effect = lower value; activity change, % (no concentration beside the values); 340,000 tested, 0.49% active; AID 651724; in the data active = activity change below about -65%; inconclusive = mostly about -30% to -63%
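Steps: dispense buffer (Tris pH 8.0, NaCl 300 mM, TCEP 1 mM, BSA, Tween 20); add 5X protein mix (GST-E1A, His-CtBP, 125 nM each); pin 23 nL compound; 2 h at 37 °C, dark; add 5X beads (50 ug/mL); 1 h; read.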
IL1B secr inh – blocks inflammasome-driven IL-1 beta release; THP-1 LPS/ATP IL-1B secretion, AlphaLISA, 16 h; stronger effect = lower value; activity change, % at 57.5 µM; 360,000 tested, 4.7% active; AID 743279; in the data active = activity change below about -50%; inconclusive = mostly about -30% to -49%
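THP-1 cells pretreated 1 hr with compounds (up to 57.5 uM final), then stimulated with LPS (250 ng/mL final) plus ATP (1.25 mM final); secreted IL-1B measured by AlphaLISA after 16 hr, decreased signal indicating inhibition.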
Active calls of the source: *; i = inactive; ? = inconclusive; . = no result shown; [ ] = dose if it differs, or a comment. Hits are enriched below; roughly 18% of the tested compounds scored in any of these assays. Unless noted, calls follow the shape of the dose curve; as a rule, active = well fitted curve in the direction sought with a large enough effect; inconclusive = small, poorly fitted or top-dose-only effect, or another doubt; inactive = no such curve, though single readings can be large; an effect the other way counts as inactive or inconclusive. % is scaled to controls: 0 for no effect and ±100 for the full control effect.

SMILES	TDP1 cell noCPT	TDP1 block	Six1-Eya2 inh	DT40 TDP1 CPT	CtBP-E1A inh	IL1B secr inh
Cc1ccc(CN2C(=O)CCC2(C)c2nnnn2-c2c(C)cccc2C)cc1 (stereo not given)	16.4µM*	.	12.9	18.4µM*	3.6	15.1
Cc1ccc(CNC(=O)Cn2c(=O)n(Cc3ccccc3)c(=O)c3sc4ccccc4c32)cc1	?	-3.8%	.	?	.	.
COc1ccc(OCc2cc(C(=O)N(C)Cc3cc(C4CC4)n[nH]3)no2)c(Cl)c1	?	4.1%	-8.3	?	.	-3.0
COC(C[C@H]1O[C@H]1C(=O)[C@@H](C)OCc1ccccc1)OC	?	.	0.5	10.3µM*	7.9	-12.8
FC(F)(F)c1nnc(-c2ccccc2)nc1Sc1ccccc1	10.3µM*	2.0%	-17.9	14.6µM*	-5.9	-121.2*
CC(=O)N1CCCc2cc(S(=O)(=O)N3CCC(C(=O)Nc4ccc(C)cc4Cl)CC3)ccc21	16.4µM*	-1.1%	.	14.6µM*	.	.
Cc1ccc(C)c(OCCCN2CCc3ccccc3C2)c1	?	3.4%	0.7	11.6µM*	15.1	6.7
Cc1ccc(S(=O)(=O)Nc2cccc3c2O[C@@H](CN(C)C(=O)Nc2ccc4c(c2)OCO4)[C@H](C)CN([C@@H](C)CO)C3=O)cc1	?	3.9%	6.6	?	-1.2	-0.8
CCCNC(=O)c1ccccc1NS(=O)(=O)c1ccc(OC)c(OC)c1	1.5%	-5.2%	-0.5	2.0%	-3.8	2.5
CC(C)(C)Nc1nc(Cl)nc(NCCN2CCOCC2)n1	?	.	-5.5	-19.0%	-11.8	-4.2
COc1ccc(C(=O)c2sc3nc(-c4ccccc4)ccc3c2N)cc1OC	13µM*	-3.1%	6.1	16.4µM*	12.6	15.0
CCOc1ccc(NC(=O)c2cc(-c3ccc(C)c(F)c3)on2)c([N+](=O)[O-])c1	-12.2%	8.6%	.	-0.6%	.	.
COc1ccc2oc(=O)cc(CN3CCN(Cc4ccc(OC)c(OC)c4OC)CC3)c2c1	?	.	-2.8	?	2.8	-54.0*
COc1ccc(-n2c(C)cc(C3=NNC(=NC4CC4)SC3)c2C)cc1	23.1µM*	7.5%	1.3	?	-2.9	?
CC(C)(C)C1CCC(OCC(O)CN2CCN(c3ccccc3)CC2)CC1 (stereo not given)	?	2.0%	-6.1	?	-10.5	0.0
O=C(Nc1cccnc1)c1ccccc1F	1.4%	1.0%	0.9	-3.2%	5.6	-13.6
CCN(C(=O)Cn1cc(S(=O)(=O)Cc2ccccc2Cl)c2ccccc21)c1ccccc1	23.1µM*	7.5%	.	16.4µM*	.	.
C=CCN(C(=O)c1cccc(N2C(=O)C3CC=CC(C)C3C2=O)c1)c1ccccc1 (stereo not given)	4.61µM*	1.2%	7.7	?	-0.8	35.2
Cc1ccc(C)c(NC(=O)Cn2cc(S(=O)(=O)Cc3cccc(Cl)c3)c3ccccc32)c1	?	-3.7%	.	16.4µM*	.	.
O=C(CNC(=O)Cc1ccccc1)NCC(=O)OCC(=O)c1ccc(Cl)cc1	-2.2%	5.3%	10.5	-7.4%	-15.6	-7.3
O=C1NC[C@H](CCCCN2C[C@H](Cc3ccccc3)N(CC3CCCCC3)C(=O)C2=O)N(CC2CCCCC2)C1=O	29.1µM*	.	24.9	?	0.0	-76.5*
COc1ccc(C(=O)c2ccc(N3CCOCC3)cc2)c(OC)c1	?	3.1%	-1.8	?	4.8	-18.3
CCCCc1c(O)nc(SCC(=O)c2ccccc2)[nH]c1=O	?	-5.6%	-9.2	?	-1.6	18.0
Cc1ccc(C)c(NC(=O)/C(C#N)=C/c2cn(CC(=O)NCc3ccco3)c3ccccc23)c1	?	0.0%	-3.0	16.4µM*	28.2	16.2
O=C(Nc1ccc(Cl)cc1)N1CCCN(Cc2ccc(F)cc2)C1	20.6µM*	5.9%	2.1	23.1µM*	3.5	?
SMILES	TDP1 cell noCPT	TDP1 block	Six1-Eya2 inh	DT40 TDP1 CPT	CtBP-E1A inh	IL1B secr inh
CCCCN(CC)CCCNC(=O)c1csc2c1CCCCC2	-19.5%	-1.2%	-1.2	?	-7.6	-7.3
CN1C(=O)/C(=C/c2cc(N=Nc3ccccc3)ccc2O)SC1=S	23.1µM*	7.6%	-14.3	?	-12.6	26.8
Cn1c(-[n+]2c(-c3ccccc3)cc(-c3ccccc3)cc2-c2ccccc2)nc2c([N+](=O)[O-])cccc21	18.4µM*	10.5%	-0.9	9.2µM*	0.0	-62.1*
Cc1noc(-c2ccccc2OCC(=O)Nc2cccc([N+](=O)[O-])c2)n1	-28.5%	11.4%	.	?	.	.
COc1cc(C(O)P(=O)(OCCC(C)C)c2ccc(N(C)C)cc2)cc(OC)c1OC (stereo not given)	?	5.9%	-4.0	?	-3.3	.
CC(=O)Nc1cc(-c2ccoc2)cn2c(-c3ccccc3)cnc12	0.92µM*	.	-14.5	1.03µM*	-10.8	-12.1
O=[N+]([O-])c1ccc(NN=C2CCCCC2)c([N+](=O)[O-])c1	?	.	-19.2	?	-14.4	-2.1
O=C(CSc1nn(-c2ccccc2)c(=S)s1)NC1CCS(=O)(=O)C1 (stereo not given)	-22.1%	2.7%	3.1	-25.1%	6.9	20.8
COc1cc(CN(C)CCc2ccccc2)ccc1OCc1ccccc1	25.9µM*	4.0%	-5.2	?	-2.8	?
CC(=O)Nc1ccc(S(=O)(=O)Nc2nc3ccccc3nc2Nc2cccc(S(N)(=O)=O)c2)cc1	-1.3%	5.5%	-4.4	-5.1%	3.9	5.9
CCCc1ccc(-c2csc(NC(=O)C3=COCCO3)n2)cc1	?	-2.2%[56.1 µM]	-0.8	-24.5%	.	25.7
COc1ccc([C@H]2CC(=O)C=C(c3cc(C)ccc3OC)C2)cc1	6.51µM*	-5.2%	-4.3	4.11µM*	2.3	-7.6
CC(C)CN(C(=O)CSc1n[nH]c(-c2cccs2)n1)C1CCS(=O)(=O)C1 (stereo not given)	-10.9%	1.0%	5.0	-6.0%	-15.0	28.8
Cn1c(=O)c(-c2ccc(Cl)cc2)nc2cnc(N3CCNCC3)nc21	16.4µM*	.	.	10.3µM*	.	.
COc1ccc(Br)cc1CNC(=O)CCc1cn(Cc2ccc(C)cc2)c2ccccc12	23.1µM*	5.1%	.	?	.	.
CC1C(=O)N(Cc2cn(Cc3ccco3)nn2)CCS(=O)(=O)N1Cc1ccc(-c2ccc(F)nc2)cc1 (stereo not given)	?	.	-1.8	-26.6%	-24.9	-18.0
Cc1ccc(N/N=C(/Sc2nnnn2-c2ccccc2)C(=O)c2ccccc2)cc1	?	5.6%	-77.7*	29.1µM*	?	-10.5
